# Results filed as inconclusive are left out. The source made the active and inactive calls. Rule for the calls, unless noted: active = hit-call score of the fitted dose curve at least 0.9, where 1 is the maximum; inactive = score below 0.9.
# Legend:
# [1] = molecular target: Paired box protein Pax-6 (Homo sapiens) (UniProt P26367); assay: ATG_Pax6_CIS: Attagene CIS-FACTORIAL HepG2 Assay for human Paired Box 6 (PAX6) (AID 2282956); conditions: HepG2 CIS-FACTORIAL PAX6 reporter transcription, RNA readout; actives raise or lower the signal
# In short: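 Values derive from bidirectional curve fitting of reporter mRNA signal relative to DMSO. HepG2 cells bearing transfected cis-regulated MRTUs were exposed for 24 h; transcripts were read by RT-PCR and capillary electrophoresis.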
# [2] = ATG_PXRE_CIS: Attagene CIS-FACTORIAL HepG2 Assay for human Pregnane X Receptor Element (PXRE) (AID 2282957); conditions: HepG2 Attagene CIS-FACTORIAL PXRE reporter, mRNA; actives raise or lower the signal
# In short: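 Endogenous transcription factor activity in HepG2 was gauged through induction of reporter mRNA driven by a cis-regulating promoter element, sampled 24 h post-treatment. Activity was fitted in both directions against DMSO negative control.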
# [3] = ATG_PPRE_CIS: Attagene CIS-FACTORIAL HepG2 Assay for human Peroxisome Proliferator-activated Response Element (PPRE) (AID 2282958); conditions: HepG2 PPRE cis-element reporter, Attagene transcription factor profiling; actives raise or lower the signal
# In short: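 DMSO served as negative control and baseline for bidirectional curve fitting. Signal came from PPRE-regulated reporter mRNA in HepG2 cells, measured 24 h post-dosing by RT-PCR, 6-FAM primer extension and capillary electrophoresis.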
# [4] = ATG_RORE_CIS: Attagene CIS-FACTORIAL HepG2 Assay for human RAR-related Orphan Receptor Element (RORE) (AID 2282959); conditions: HepG2 Attagene cis-factorial RORE reporter, mRNA; actives raise or lower the signal
# In short: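 Transfect HepG2 with MRTUs; treat 24 h; extract RNA; RT with oligo(dT); PCR with reporter-specific primers; 6-FAM primer extension; HpaI digest 2 h at 37 C; capillary electrophoresis. Fit vs DMSO, bidirectional.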
# [5] = ATG_Sox_CIS: Attagene CIS-FACTORIAL HepG2 Assay for human SRY-box transcription factor (SOX) (AID 2282960); conditions: HepG2 Attagene cis-factorial SOX reporter, mRNA; actives raise or lower the signal
# In short: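 Fluorescence-labelled cDNA fragments from reporter transcripts, sized by CE, give the signal. Cells: HepG2, transiently transfected with cis-regulated reporter units. Exposure 24 h; DMSO negative control; bidirectional curve fitting.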
# [6] = molecular target: Transcription factor Sp1 (Homo sapiens) (UniProt P08047); assay: ATG_Sp1_CIS: Attagene CIS-FACTORIAL HepG2 Assay for human Specificity Protein 1 (Sp1) (AID 2282961); conditions: HepG2 Sp1 cis-reporter transcription, actives raise or lower the signal
# In short: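 Chemicals are dosed onto HepG2 cells transfected with multiple cis-promoter reporter constructs, and after 24 h reporter RNA is reverse-transcribed, PCR-amplified and resolved by capillary electrophoresis for fluorescence quantitation; activity is scored up or down against DMSO.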
# [7] = ATG_SREBP_CIS: Attagene CIS-FACTORIAL HepG2 Assay for human Sterol Regulatory Element Binding (SREBP) (AID 2282962); conditions: HepG2 Attagene cis-factorial SREBP reporter, mRNA; actives raise or lower the signal
# In short: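 Values derive from bidirectional curve fitting with DMSO as baseline. The underlying measurement is reporter mRNA from cis-element-regulated units in transiently transfected HepG2, quantified by RT-PCR and capillary electrophoresis after 24 h exposure.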
# [8] = molecular target: Signal transducer and activator of transcription 3 (Homo sapiens) (UniProt P40763); assay: ATG_STAT3_CIS: Attagene CIS-FACTORIAL HepG2 Assay for human Signal Transducer and Activator of Transcription 3 (STAT3) (AID 2282963); conditions: HepG2, Attagene cis-factorial STAT3 reporter transcription; actives raise or lower the signal
# In short: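 Uses human liver HepG2 transiently carrying cis-regulated reporter transcription units. Following 24 h dosing, reporter mRNA induction was detected by RT-PCR and capillary electrophoresis, analysed bidirectionally versus DMSO.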
# [9] = ATG_TA_CIS: Attagene CIS-FACTORIAL HepG2 Assay for human TA Basal Promoter (AID 2282964); conditions: HepG2 Attagene CIS-factorial TA basal promoter reporter; actives raise or lower the signal
# In short: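 Read-out: fluorescent reporter-transcript fragments resolved by capillary electrophoresis after RT-PCR and HpaI digestion. Source: HepG2 cells carrying transiently transfected multi-reporter cis constructs, treated 24 h. Endpoint fitted bidirectionally relative to DMSO.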
# [10] = ATG_TAL_CIS: Attagene CIS-FACTORIAL HepG2 Assay for human TAL Basal Promoter (AID 2282966); conditions: HepG2 Attagene cis-factorial TAL promoter reporter; actives raise or lower the signal;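 note: background control endpoint measuring basal TAL promoter reporter mRNA not a specific factor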
# In short: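 Endogenous transcription-factor activity is sensed in HepG2 cells through transfected cis-promoter reporter constructs. After 24 h dosing, reporter transcripts are quantified by RT-PCR and capillary electrophoresis. Gain or loss of signal is fitted relative to DMSO.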
# [11] = ATG_TGFb_CIS: Attagene CIS-FACTORIAL HepG2 Assay for human Transforming Growth Factor (TGF) (AID 2282967); conditions: HepG2 Attagene CIS TGFb reporter, mRNA transcription; actives raise or lower the signal
# In short: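 Transient MRTU transfection of HepG2 (FuGene 6). Dose 24 h. TriZol RNA, oligo(dT) RT, PCR, 6-FAM primer extension, HpaI cut, CE. Bidirectional fit, DMSO = baseline.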
# [12] = ATG_VDRE_CIS: Attagene CIS-FACTORIAL HepG2 Assay for human Vitamin D Receptor Element (VDRE) (AID 2282968); conditions: HepG2 VDRE cis-reporter transcription, actives raise or lower the signal
# In short: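 Transfected HepG2 reporter cells, chemical treatment 24 h. RNA isolated, cDNA amplified with reporter-specific primers, products analysed by capillary electrophoresis. Endpoint fitted in both directions versus DMSO.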
# [13] = molecular target: Nuclear receptor subfamily 1 group I member 3 (Homo sapiens) (UniProt Q14994); assay: ATG_CAR_TRANS: Attagene TRANS-FACTORIAL HepG2 Assay for human Constitutive Androstane Receptor (CAR) (AID 2282969; active = hit-call score of the fitted dose curve at least 0.9, where 1 is the maximum;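 note: activators raise reporter mRNA above DMSO so AC50 marks induction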); conditions: HepG2 Attagene TRANS-FACTORIAL CAR reporter
# In short: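 Steps: transient transfection of HepG2 with multiple GAL4-UAS reporter units; 24 h compound incubation; RNA isolation, RT-PCR, 6-FAM primer extension, HpaI digest; capillary electrophoresis. Gain-of-signal relative to DMSO negative control.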
# [14] = molecular target: X-box-binding protein 1 (Homo sapiens) (UniProt P17861); assay: ATG_Xbp1_CIS: Attagene CIS-FACTORIAL HepG2 Assay for human X-box Binding Protein 1 (XBP1) (AID 2282972); conditions: HepG2 XBP1 cis-element reporter, Attagene multiplex; actives raise or lower the signal
# In short: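 Human hepatoma HepG2, cis-element reporter system, 24 h treatment; mRNA quantified by RT-PCR/CE fluorescence; fit relative to DMSO.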
# [15] = ATG_M_19_TRANS: Attagene TRANS-FACTORIAL HepG2 Assay for M19 Transcription Factor (Internal Marker) (AID 2282974; active = hit-call score of the fitted dose curve at least 0.9, where 1 is the maximum); conditions: HepG2 Attagene TRANS-FACTORIAL M19 internal marker reporter
# In short: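 Multiplexed TRANS format: HepG2 liver cells bearing transient GAL4-UAS reporter units, chemical treatment 24 h, reporter transcripts quantified by RT-PCR plus capillary electrophoresis. DMSO defines baseline.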
# [16] = ATG_TCF_b_cat_CIS: Attagene CIS-FACTORIAL HepG2 Assay for human T-Cell-Factor with beta-catenin (TCF/b-cat) (AID 2282965); conditions: HepG2 TCF/beta-catenin cis-reporter transcription, actives raise or lower the signal
# In short: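 In this cis-format system, transfected HepG2 cells report endogenous transcription factor activity. Readout after 24 h exposure is reporter transcript abundance from RT-PCR and capillary electrophoresis, analysed for gain or loss of signal versus DMSO.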
# [17] = molecular target: Estrogen receptor (Homo sapiens) (UniProt P03372); assay: ATG_ERa_TRANS: Attagene TRANS-FACTORIAL HepG2 Assay for human Estrogen Receptor alpha (ERa) (AID 2282970; active = hit-call score of the fitted dose curve at least 0.9, where 1 is the maximum); conditions: HepG2 Attagene TRANS ERa GAL4 reporter, mRNA
# In short: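 Transfected HepG2 cells carrying GAL4-UAS-driven reporter units were dosed for 24 hours. Total RNA was reverse-transcribed, reporter sequences PCR-amplified, FAM-labelled, HpaI-digested and resolved by capillary electrophoresis. Increases over DMSO control defined activity.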
# [18] = molecular target: Steroid hormone receptor ERR1 (Homo sapiens) (UniProt P11474); assay: ATG_ERRa_TRANS: Attagene TRANS-FACTORIAL HepG2 Assay for human Estrogen-Related Receptor alpha (ERRa) (AID 2282971; active = hit-call score of the fitted dose curve at least 0.9, where 1 is the maximum); conditions: HepG2 Attagene TRANS reporter, ERRa transactivation
# In short: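 HepG2 cells were transiently transfected with multiple GAL4-UAS reporter units, then dosed with compound for 24 h. Total RNA was reverse-transcribed, reporter cDNA PCR-amplified and fluorescently labelled, and fragments resolved by capillary electrophoresis; induction was compared with DMSO.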
# [19] = molecular target: Androgen receptor (Homo sapiens) (UniProt P10275); assay: ATG_AR_TRANS: Attagene TRANS-FACTORIAL HepG2 Assay for human Androgen Receptor (AR) (AID 2282973; active = hit-call score of the fitted dose curve at least 0.9, where 1 is the maximum); conditions: HepG2 Attagene TRANS-FACTORIAL AR reporter transcription
# In short: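 Transfected HepG2, 24 h treatment, chimeric NR-Gal4 driving GAL4-UAS reporters. mRNA induction by RT-PCR/capillary electrophoresis fluorescence; DMSO as negative control and baseline.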
# Chain of Transcription factor Sp1 (Homo sapiens) (P08047 whole entry, looked up): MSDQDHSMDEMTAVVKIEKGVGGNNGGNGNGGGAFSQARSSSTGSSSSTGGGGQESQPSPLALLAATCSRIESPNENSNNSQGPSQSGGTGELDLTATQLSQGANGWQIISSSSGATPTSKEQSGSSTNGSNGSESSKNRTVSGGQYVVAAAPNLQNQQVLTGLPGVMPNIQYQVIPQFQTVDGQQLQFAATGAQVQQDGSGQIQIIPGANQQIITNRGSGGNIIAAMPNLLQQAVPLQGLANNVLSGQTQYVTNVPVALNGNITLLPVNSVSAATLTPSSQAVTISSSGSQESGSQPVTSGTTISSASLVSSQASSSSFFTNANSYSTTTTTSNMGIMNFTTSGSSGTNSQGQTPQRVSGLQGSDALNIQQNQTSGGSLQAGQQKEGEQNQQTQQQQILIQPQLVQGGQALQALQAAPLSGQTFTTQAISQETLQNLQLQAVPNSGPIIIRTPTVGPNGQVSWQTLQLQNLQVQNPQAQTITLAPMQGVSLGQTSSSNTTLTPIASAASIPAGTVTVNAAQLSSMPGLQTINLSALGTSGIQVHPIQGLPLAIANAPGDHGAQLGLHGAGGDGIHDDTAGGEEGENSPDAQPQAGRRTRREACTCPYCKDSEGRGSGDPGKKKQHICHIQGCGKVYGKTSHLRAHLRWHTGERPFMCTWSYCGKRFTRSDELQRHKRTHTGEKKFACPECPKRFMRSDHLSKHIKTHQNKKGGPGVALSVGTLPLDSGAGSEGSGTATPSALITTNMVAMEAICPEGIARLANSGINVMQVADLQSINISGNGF
# Chain of Steroid hormone receptor ERR1 (Homo sapiens) (P11474 whole entry, looked up, the tested form may be a part): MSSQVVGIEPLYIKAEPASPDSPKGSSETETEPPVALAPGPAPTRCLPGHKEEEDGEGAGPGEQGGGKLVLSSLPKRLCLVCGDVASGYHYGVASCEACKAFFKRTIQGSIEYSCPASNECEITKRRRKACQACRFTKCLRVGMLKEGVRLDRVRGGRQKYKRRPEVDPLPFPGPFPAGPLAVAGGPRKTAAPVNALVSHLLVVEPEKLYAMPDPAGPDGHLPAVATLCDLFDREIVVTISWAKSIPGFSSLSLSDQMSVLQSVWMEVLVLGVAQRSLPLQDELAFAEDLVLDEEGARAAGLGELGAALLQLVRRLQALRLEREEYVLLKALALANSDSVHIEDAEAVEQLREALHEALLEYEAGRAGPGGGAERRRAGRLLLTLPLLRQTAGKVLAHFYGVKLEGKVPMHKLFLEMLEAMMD
# Chain of Nuclear receptor subfamily 1 group I member 3 (Homo sapiens) (Q14994 whole entry, looked up, the tested form may be a part): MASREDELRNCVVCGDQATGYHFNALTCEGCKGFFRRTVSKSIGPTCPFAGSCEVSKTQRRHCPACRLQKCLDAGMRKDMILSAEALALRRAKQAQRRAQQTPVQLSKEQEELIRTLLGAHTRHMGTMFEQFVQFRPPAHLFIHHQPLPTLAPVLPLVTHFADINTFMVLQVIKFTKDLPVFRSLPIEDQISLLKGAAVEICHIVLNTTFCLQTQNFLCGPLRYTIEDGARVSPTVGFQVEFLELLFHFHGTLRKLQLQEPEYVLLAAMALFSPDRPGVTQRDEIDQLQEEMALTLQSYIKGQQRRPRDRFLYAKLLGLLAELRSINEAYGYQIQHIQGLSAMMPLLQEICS
# Chain of Signal transducer and activator of transcription 3 (Homo sapiens) (P40763 whole entry, looked up): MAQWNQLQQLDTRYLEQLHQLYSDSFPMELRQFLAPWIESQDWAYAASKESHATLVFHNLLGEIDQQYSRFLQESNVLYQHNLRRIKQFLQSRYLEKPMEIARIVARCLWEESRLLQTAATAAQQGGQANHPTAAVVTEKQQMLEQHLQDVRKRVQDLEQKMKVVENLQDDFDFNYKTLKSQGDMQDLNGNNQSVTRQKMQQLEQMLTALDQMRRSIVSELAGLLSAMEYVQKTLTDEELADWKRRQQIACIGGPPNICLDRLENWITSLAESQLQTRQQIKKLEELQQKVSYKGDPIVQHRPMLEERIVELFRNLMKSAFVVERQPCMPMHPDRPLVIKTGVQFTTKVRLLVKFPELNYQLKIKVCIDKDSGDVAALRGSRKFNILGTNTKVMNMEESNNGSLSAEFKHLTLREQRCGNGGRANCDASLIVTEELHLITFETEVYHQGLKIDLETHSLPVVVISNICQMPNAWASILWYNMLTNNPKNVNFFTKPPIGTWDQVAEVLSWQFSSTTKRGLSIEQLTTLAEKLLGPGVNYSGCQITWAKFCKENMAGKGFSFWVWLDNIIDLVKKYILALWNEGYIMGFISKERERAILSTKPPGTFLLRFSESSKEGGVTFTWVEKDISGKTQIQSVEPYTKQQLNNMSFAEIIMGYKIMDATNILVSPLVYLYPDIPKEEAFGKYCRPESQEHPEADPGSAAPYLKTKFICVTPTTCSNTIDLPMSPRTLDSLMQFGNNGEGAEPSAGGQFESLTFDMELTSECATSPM
# Chain of X-box-binding protein 1 (Homo sapiens) (P17861 whole entry, looked up): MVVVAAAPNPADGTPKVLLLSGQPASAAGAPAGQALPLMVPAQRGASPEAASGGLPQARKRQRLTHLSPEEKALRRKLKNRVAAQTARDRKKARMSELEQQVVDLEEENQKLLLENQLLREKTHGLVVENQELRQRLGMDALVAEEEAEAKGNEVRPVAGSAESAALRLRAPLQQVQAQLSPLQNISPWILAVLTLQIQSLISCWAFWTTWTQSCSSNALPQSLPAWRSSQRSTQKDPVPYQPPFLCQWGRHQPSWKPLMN
# Chain of Paired box protein Pax-6 (Homo sapiens) (P26367 whole entry, looked up): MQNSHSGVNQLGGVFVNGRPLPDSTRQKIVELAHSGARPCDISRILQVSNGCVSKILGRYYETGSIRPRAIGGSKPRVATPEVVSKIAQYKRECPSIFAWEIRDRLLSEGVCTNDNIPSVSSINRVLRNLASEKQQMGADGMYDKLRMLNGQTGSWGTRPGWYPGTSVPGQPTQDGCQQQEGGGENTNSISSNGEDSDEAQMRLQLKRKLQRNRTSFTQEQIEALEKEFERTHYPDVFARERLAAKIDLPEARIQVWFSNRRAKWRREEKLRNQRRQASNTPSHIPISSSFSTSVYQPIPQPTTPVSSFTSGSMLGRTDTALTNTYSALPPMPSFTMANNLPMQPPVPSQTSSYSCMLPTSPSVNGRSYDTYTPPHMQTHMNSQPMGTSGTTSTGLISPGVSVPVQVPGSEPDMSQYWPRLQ
# Chain of Estrogen receptor (Homo sapiens) (P03372 whole entry, looked up, the tested form may be a part): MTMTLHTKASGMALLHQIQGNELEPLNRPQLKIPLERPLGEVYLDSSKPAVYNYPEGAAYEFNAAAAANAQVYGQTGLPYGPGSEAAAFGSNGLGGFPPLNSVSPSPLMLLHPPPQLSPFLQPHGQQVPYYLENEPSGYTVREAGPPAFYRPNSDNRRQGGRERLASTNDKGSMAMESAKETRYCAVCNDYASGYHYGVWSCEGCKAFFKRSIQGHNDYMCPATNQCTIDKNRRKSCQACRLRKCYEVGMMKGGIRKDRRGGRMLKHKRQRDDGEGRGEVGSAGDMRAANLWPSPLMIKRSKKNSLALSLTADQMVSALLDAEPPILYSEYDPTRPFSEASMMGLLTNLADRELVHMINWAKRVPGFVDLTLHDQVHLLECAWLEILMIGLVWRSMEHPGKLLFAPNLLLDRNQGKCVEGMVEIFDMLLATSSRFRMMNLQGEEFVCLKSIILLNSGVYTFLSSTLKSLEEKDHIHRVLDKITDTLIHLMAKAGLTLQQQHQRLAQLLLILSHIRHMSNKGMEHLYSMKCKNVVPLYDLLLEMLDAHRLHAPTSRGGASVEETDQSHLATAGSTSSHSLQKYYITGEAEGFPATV
# Chain of Androgen receptor (Homo sapiens) (P10275 whole entry, looked up, the tested form may be a part): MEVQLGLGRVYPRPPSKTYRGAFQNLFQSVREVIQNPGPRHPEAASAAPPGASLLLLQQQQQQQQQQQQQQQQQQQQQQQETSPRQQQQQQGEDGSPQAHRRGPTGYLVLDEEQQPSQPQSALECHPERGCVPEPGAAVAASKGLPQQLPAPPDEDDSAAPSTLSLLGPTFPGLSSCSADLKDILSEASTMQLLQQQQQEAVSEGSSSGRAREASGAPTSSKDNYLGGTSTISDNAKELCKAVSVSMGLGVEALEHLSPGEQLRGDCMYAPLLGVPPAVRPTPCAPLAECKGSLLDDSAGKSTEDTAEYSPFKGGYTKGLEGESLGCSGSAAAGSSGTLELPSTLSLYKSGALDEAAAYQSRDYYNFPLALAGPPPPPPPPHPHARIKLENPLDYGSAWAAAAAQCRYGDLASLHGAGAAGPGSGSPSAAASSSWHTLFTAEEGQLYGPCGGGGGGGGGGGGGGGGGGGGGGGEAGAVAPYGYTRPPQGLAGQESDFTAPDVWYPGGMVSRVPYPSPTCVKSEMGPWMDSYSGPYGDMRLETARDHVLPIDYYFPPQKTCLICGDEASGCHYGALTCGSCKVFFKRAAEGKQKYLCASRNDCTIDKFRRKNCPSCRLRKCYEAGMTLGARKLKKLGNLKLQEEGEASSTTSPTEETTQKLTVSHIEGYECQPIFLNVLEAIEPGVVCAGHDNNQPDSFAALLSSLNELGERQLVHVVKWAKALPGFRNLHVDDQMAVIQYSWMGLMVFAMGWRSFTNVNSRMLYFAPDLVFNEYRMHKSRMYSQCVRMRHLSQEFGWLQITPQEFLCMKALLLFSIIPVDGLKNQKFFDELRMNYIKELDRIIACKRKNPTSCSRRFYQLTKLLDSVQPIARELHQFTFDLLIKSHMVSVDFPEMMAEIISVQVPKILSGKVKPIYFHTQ
smiles,measurement,setting,value
CCOP(=O)(SC(C)CC)N1CCSC1=O (stereo not given),outcome,[1],inactive
same,AC50,[2],22.9 µM (active)
same,outcome,[3],inactive
same,outcome,[4],inactive
same,outcome,[5],inactive
same,outcome,[6],inactive
same,outcome,[7],inactive
same,outcome,[8],inactive
same,outcome,[9],inactive
same,outcome,[10],inactive
same,outcome,[11],inactive
same,outcome,[12],inactive
same,outcome,[13],inactive
same,outcome,[14],inactive
same,outcome,[15],inactive
Cc1cc(C2CC2)nc(Nc2ccccc2)n1,AC50,[1],50 µM (active)
same,AC50,[2],13.4 µM (active)
same,AC50,[3],22 µM (active)
same,outcome,[4],inactive
same,AC50,[5],90 µM (active)
same,AC50,[6],84.7 µM (active)
same,outcome,[8],inactive
same,outcome,[9],inactive
same,outcome,[16],inactive
same,outcome,[10],inactive
same,AC50,[11],50 µM (active)
same,AC50,[12],28.6 µM (active)
same,outcome,[13],inactive
same,outcome,[17],inactive
same,AC50,[14],31.6 µM (active)
CCCCN(CC)c1c([N+](=O)[O-])cc(C(F)(F)F)cc1[N+](=O)[O-],outcome,[1],inactive
same,AC50,[2],7.62 µM (active)
same,outcome,[3],inactive
same,outcome,[4],inactive
same,outcome,[5],inactive
same,outcome,[6],inactive
same,outcome,[8],inactive
same,outcome,[9],inactive
same,outcome,[16],inactive
same,outcome,[10],inactive
same,outcome,[11],inactive
same,AC50,[12],13.3 µM (active)
same,outcome,[13],inactive
same,outcome,[18],inactive
same,outcome,[14],inactive
COP(=O)(OC)SCn1c(=O)oc2cc(Cl)cnc21,outcome,[1],inactive
same,AC50,[2],8.16 µM (active)
same,outcome,[3],inactive
same,outcome,[4],inactive
same,outcome,[5],inactive
same,outcome,[6],inactive
same,outcome,[8],inactive
same,outcome,[9],inactive
same,AC50,[16],10 µM (active)
same,outcome,[10],inactive
same,outcome,[11],inactive
same,outcome,[12],inactive
same,outcome,[13],inactive
same,outcome,[17],inactive
same,outcome,[18],inactive
same,outcome,[14],inactive
same,outcome,[19],inactive
same,outcome,[15],inactive
CCc1cnc(C2=NC(C)(C(C)C)C(=O)N2)c(C(=O)O)c1 (stereo not given),outcome,[1],inactive
same,outcome,[2],inactive
same,outcome,[3],inactive
same,outcome,[4],inactive
same,outcome,[5],inactive
same,outcome,[6],inactive
same,outcome,[7],inactive
same,outcome,[8],inactive
same,outcome,[9],inactive
same,outcome,[10],inactive
same,outcome,[11],inactive
same,outcome,[12],inactive
same,outcome,[13],inactive
same,outcome,[14],inactive
CCCSP(=O)(OCC)Oc1ccc(Br)cc1Cl (stereo not given),outcome,[1],inactive
same,AC50,[2],3.04 µM (active)
same,outcome,[3],inactive
same,outcome,[4],inactive
same,outcome,[5],inactive
same,outcome,[6],inactive
same,AC50,[7],1.31 µM (active)
same,outcome,[8],inactive
same,outcome,[9],inactive
same,outcome,[16],inactive
same,outcome,[10],inactive
same,outcome,[11],inactive
same,AC50,[12],6.6 µM (active)
same,outcome,[13],inactive
same,AC50,[14],1.31 µM (active)
CCOP(=S)(OCC)Oc1cc(C)nc(C(C)C)n1,outcome,[1],inactive
same,AC50,[2],4.15 µM (active)
same,AC50,[3],26 µM (active)
same,outcome,[4],inactive
same,outcome,[5],inactive
same,outcome,[6],inactive
same,AC50,[7],21.7 µM (active)
same,outcome,[8],inactive
same,outcome,[9],inactive
same,outcome,[10],inactive
same,outcome,[11],inactive
same,outcome,[13],inactive
same,outcome,[14],inactive
CCC(=NOC/C=C/Cl)C1=C(O)CC(C2CCOCC2)CC1=O (stereo not given),outcome,[1],inactive
same,outcome,[2],inactive
same,outcome,[3],inactive
same,outcome,[4],inactive
same,outcome,[5],inactive
same,outcome,[6],inactive
same,outcome,[8],inactive
same,outcome,[9],inactive
same,outcome,[16],inactive
same,outcome,[10],inactive
same,outcome,[11],inactive
same,outcome,[12],inactive
same,outcome,[18],inactive
same,outcome,[14],inactive
same,outcome,[15],inactive
